According to the supplement of paper PMC10981050:
Values joined by “and” are separate entries in the source; they are usually repeats but may differ in a detail not shown here. Equal entries are not always repeated. Structures can show the parent of a compound that is named as a salt.

Assays:
Experiment in all cases: cell viability relative to vehicle control; higher = less cytotoxic
Conditions in all cases: 10 µM
[1] = test system: K562
Method in brief: (§1)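 Screening covered the Selleck bioactive, kinase and epigenetic probe libraries, less identity-inconsistent compounds, on CRISPR-edited mutant clones and isogenic wild-type clones of four leukaemia lines. Cells, at 2000 per well in 50 µL medium, received a single 10 µM acoustically dispensed dose. After 48 h the supernatant was removed and CellTiter-Glo luminescence was read. Viability was analysed in Genedata Screener as percent of the on-plate vehicle control.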

[2] = test system: MARIMO
Method in brief: as §1

[3] = test system: MOLM14
Method in brief: as §1

[4] = test system: OCI-AML2
Method in brief: as §1

SMILES | cell viability ([1]; SRSF2 genotype: SRSF2 P95H/wt) | cell viability ([1]; SRSF2 genotype: SRSF2 wt/wt) | cell viability ([2]; SRSF2 genotype: SRSF2 P95H/wt) | cell viability ([2]; SRSF2 genotype: SRSF2 wt/wt) | cell viability ([3]; SRSF2 genotype: SRSF2 P95H/wt) | cell viability ([3]; SRSF2 genotype: SRSF2 wt/wt) | cell viability ([4]; SRSF2 genotype: P95H/wt) | cell viability ([4]; SRSF2 genotype: wt/wt)
C[N+]1(C)[C@@H]2C[C@@H](OC(=O)C(O)(c3cccs3)c3cccs3)C[C@H]1[C@@H]1O[C@@H]12 [Tiotropium Bromide hydrate] | 106% and 108% | 98.9% | 102% | 107% | 105% | 104% | 98.9% | 104%
CCN(CC)CCOc1ccc(C(=C(Cl)c2ccccc2)c2ccccc2)cc1 [Clomifene citrate (Serophene)] | 37.2% and 36.3% | 62.6% | 57.2% | 61.7% | 50.8% | 60.9% | 54.5% | 52.3%
Cc1cc(NS(=O)(=O)c2ccc(N)cc2)no1 [Sulfamethoxazole] | 94.6% and 85.2% | 92.6% | 89.7% | 95.6% | 99.8% | 91.1% | 85.2% | 95.5%
CCCCC[C@H](O)CC(=O)CCc1ccc(O)c(OC)c1 [6-Gingerol] | 87.8% and 85.7% | 82.9% | 86.8% | 98.7% | 90.6% | 95.5% | 90.9% | 81.8%
COc1ccc(-c2oc3c(CC=C(C)C)c(O[C@@H]4O[C@H](CO)[C@@H](O)[C@H](O)[C@H]4O)cc(O)c3c(=O)c2O[C@@H]2O[C@@H](C)[C@H](O)[C@@H](O)[C@H]2O[C@@H]2OC[C@@H](O)[C@H](O)[C@H]2O)cc1 [Epmedin B] | 103% and 99.7% | 102% | 105% | 93% | 110% | 102% | 103% | 99.5%
